Compound activity from PubChem BioAssay.
Rows were chosen to be rich in hits. Some 2.4% of all compounds tested hit in one or more screens of this group.
S1P4 agonist – activates the human S1P4 receptor. O95977. S1P4-expressing cell line, agonist reporter assay. activation, % at 4.98 µM. 0.35% of 220,000 active. AID 1509; in the data active means activation above about 11%;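 further: 0% = DMSO vehicle and 100% = reference agonist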
EP2 mod – modulators of human EP2 prostaglandin E2 receptor | 0.83% of 260,000 active | P43116 | EP2-expressing cells, cAMP HTRF FRET, PGE2 co-stimulation | induction, % at 25 µM;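 active means compounds whose cAMP rise, as percent of the full-agonist control response, exceeds 60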;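 further: rat C6 glioma line stably carrying human EP2 under a CMV promoter; the protocol text gives 20 µM as final concentration; 100% = response of wells given 1 µM PGE2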
Target sequence (P43116 whole entry, looked up): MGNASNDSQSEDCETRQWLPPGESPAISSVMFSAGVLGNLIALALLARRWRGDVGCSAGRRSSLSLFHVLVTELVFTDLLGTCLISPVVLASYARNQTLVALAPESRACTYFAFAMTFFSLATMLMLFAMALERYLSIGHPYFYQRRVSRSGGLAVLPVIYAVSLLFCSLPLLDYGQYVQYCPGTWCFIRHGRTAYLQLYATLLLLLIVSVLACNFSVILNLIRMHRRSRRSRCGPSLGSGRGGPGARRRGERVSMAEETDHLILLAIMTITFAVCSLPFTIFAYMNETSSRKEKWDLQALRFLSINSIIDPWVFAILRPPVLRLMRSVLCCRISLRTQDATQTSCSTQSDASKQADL
S1P3 antagonist – blocks the human S1P3 receptor | Q99500 | CHO S1P3 NFAT-BLA reporter, FRET fluorescence, antagonist mode | inhibition, % at 4.98 µM | 0.27% of 170,000 active;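 active means inhibition above the plate cutoff, the mean inhibition of test wells on that plate plus 3 SD, cut at about 28% in these data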;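 further: cells challenged with S1P at its EC80 of 0.8 µM; blue over green emission ratio from cleaved BLA substrate after 4 h stimulation; 0% = S1P-stimulated wells and 100% = unstimulated DMSO-only wells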
S1P4 antag – blocks the human S1P4 receptor. S1P4-expressing cells, antagonist mode, reporter read-out. O95977. 0.26% of 220,000 active. inhibition, % at 4.98 µM; in the data active means inhibition above about 29%;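 further: 0% = wells stimulated with agonist and 100% = vehicle wells without agonist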
INS promoter inh – TRM-6 insulin promoter activity inhibition; TRM-6 cells (human fetal islet line), insulin promoter-eGFP reporter, imaging; reporter expression induced with tamoxifen; inhibition, % at 2 µM; 0.9% of 130,000 active;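 active means inhibition above the mean plus 3 SD, with well images judged a real hit on visual review, cut at about 60% in these data, passing the limit was not always enough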
PGE2 EP2 inh – EP2 receptor (human) inhibition; P43116; C6 glioma cells expressing human EP2, cAMP TR-FRET; cells stimulated with saturating PGE2; inhibition, % at 25 µM; 0.52% of 260,000 active; AID 1422;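 active means percent inhibition above 40 after rounding to a whole number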;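 further: rat C6 glioma host cells with rolipram phosphodiesterase inhibitor present; the protocol text gives 20 µM as final concentration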
* hit, by the source's call; / = no result given.

SMILES	S1P4 agonist	EP2 mod	S1P3 antagonist	S1P4 antag	INS promoter inh	PGE2 EP2 inh
COc1ccc2c(c1)C(O)CC1(CCN(CC(O)c3ccc(Cl)cc3)CC1)O2 (stereo unspecified)	/	-78	/	/	/	9
CO[C@@H]1/C=C\O[C@]2(C)Oc3c(C)c(O)c4c(O)c(c(CN(C)C)c(O)c4c3C2=O)NC(=O)C(C)=C/C=C\[C@@H](C)[C@@H](O)[C@H](C)[C@@H](O)[C@H](C)[C@H](OC(C)=O)[C@@H]1C	/	12	/	/	/	52*
COc1cc(OC)cc(C(=O)OCc2cc3ccccc3[nH]c2=O)c1	1	3	-22	21	71*	/
COc1ccc(N=c2ssnc2Cl)cc1	-3	-72	/	-13	34	76*
c1ccc(Nc2nc(NCc3ccco3)c3ccccc3n2)cc1	1	-46	14	1	/	62*
COc1ccc2c(c1)[n+]([O-])c(/C(C)=N/NC(N)=S)c(C)[n+]2[O-]	/	8	/	/	/	44*
C[C@@H]1CC[C@H]2[C@H](C)[C@@H]3[C@@H](C[C@H]4[C@H]5CC=C6C[C@@H](O)CC[C@]6(C)[C@@H]5C[C@@H](O)[C@]34C)N2C1	/	-9	/	/	/	62*
Cc1nn2c3ccccc3n(CCN3CCCCC3)c2nc1=O	-1	24	/	-8	-30	8
COc1ccccc1NC(=O)N1CCCC1C(=O)Nc1c(C)cccc1C (stereo unspecified)	/	43	/	/	/	7
COC(=O)c1cc2sc(Cl)cc2n1CC(=O)Nc1ccc(OC)c(OC)c1OC	0	-18	39	-6	/	10
Cn1c(SCc2ccc(F)cc2)nnc1-c1cccs1	2	0	-13	7	71*	13
COC(=O)c1cscc1NC(C)=O	2	-2	/	-6	75*	14
CCCc1nc(N2CCOCC2)c(C#N)c2c1CCCC2	0	42	/	7	-14	11
NC(=O)CC(NC(=O)c1ccc(Br)cc1)c1ccc(NCc2ccc(F)cc2)c([N+](=O)[O-])c1 (stereo unspecified)	/	-36	/	/	/	51*
CCCC(=O)Nc1nnc(SCC(=O)NCc2ccco2)s1	0	12	7	-10	/	11
Cc1cc(=O)[nH]c(N/N=C/c2c(C)nn(-c3ccccc3)c2C)n1	1	-12	-12	-12	/	3
CC(C)C(=O)c1cn(CC(=O)NCc2ccccc2)c2ccccc12	/	-14	/	/	/	14
CCOC(=O)Cn1nc(C)n2c(cc3oc(C)cc32)c1=O	/	8	/	/	/	4
Cc1nc2ccc3nc(NC(=O)c4ccc5c(c4)OCCO5)sc3c2s1	0	4	6	7	/	52*
OCCN(Cc1cccnc1)Cc1cn[nH]c1-c1ccc(Cl)cc1	/	-32	/	/	/	3
COc1ccccc1CN(Cc1nc2ccccc2c(=O)[nH]1)C(=O)Nc1ccc(C)cc1	-1	1	/	13	-25	16
COc1cccc(CN2CCN(C(=O)NCc3ccccc3)[C@@H](C)C2)c1	/	-31	/	/	/	/
Cc1cc(/C=C/c2ccc3cc(N(C)C)ccc3[n+]2C)c(C)n1-c1ccccc1	/	-10	/	/	/	25
CCCN1CCN(C(c2cc3cc(C)ccc3[nH]c2=O)c2nnnn2C(C)(C)C)CC1 (stereo unspecified)	/	-34	/	/	/	11
CCOc1c(OC)cccc1C1C(C(=O)Nc2ccccc2)=C(C)Nc2ncnn21 (stereo unspecified)	/	-6	/	/	/	10
SMILES	S1P4 agonist	EP2 mod	S1P3 antagonist	S1P4 antag	INS promoter inh	PGE2 EP2 inh
CCC(C(=O)OCC(=O)Nc1cccc(OC)c1)c1ccccc1 (stereo unspecified)	1	-8	-7	-12	73*	12
Cc1cccc(NC(=O)c2c(-c3ccccc3)noc2C)n1	2	-55	-5	-9	17	43*
O=C(NC1CCCc2ccccc21)C1CCN(c2ccc(S(=O)(=O)N3CCCC3)cc2)CC1 (stereo unspecified)	/	9	/	/	/	9
CN(C)c1ccc(NS(=O)(=O)c2cc(Cl)ccc2Cl)cc1	0	8	-2	-3	11	9
Nc1ccc(OCC(O)Cn2cnc3ccccc32)cc1 (stereo unspecified)	/	-8	/	/	/	10
Cc1cc(C)nc(N2CCC(C(=O)Nc3cccc(C)c3C)CC2)n1	/	0	/	/	/	5
COc1ccc(C2(NC(=O)c3cnn(C(C)C)c3)CCCCC2)cc1	/	-15	/	/	/	/
CCC(=O)NCCc1nc(-c2ccccc2)no1	/	/	/	/	/	15
Cc1nnc(Sc2cc(NCCO)c([N+](=O)[O-])c3nonc23)s1	1	-69	-1	12	50	50*
Cc1ccccc1C(=O)N1CCOc2nc3c(C)cccc3cc2C1	/	-40	/	/	/	/
Cc1cc2cc3c(cc2nc1SCC(=O)c1ccccc1F)OCCO3	/	72*	/	/	/	19
COc1ccc2[nH]c3c(=O)n(N)c(C)nc3c2c1	0	5	-21	-3	81*	5
Cc1nnc(NC(=O)C(C)Oc2ccc(Cl)cc2C)s1 (stereo unspecified)	/	-39	/	/	/	9
O=[N+]([O-])c1ccc(Cl)c(CNc2ncnc3c2ncn3[C@@H]2CCCCO2)c1	/	13	/	/	/	43*
c1coc(CNCc2cccc3ccccc23)c1	/	-42	/	/	/	4
COc1ccc(NC(=O)c2cccnc2Nc2ccc(OC)cc2)cc1	-1	-22	/	-10	74*	11
CCOC(=O)CN1C(=O)N[C@@H](c2ccccc2)C(C(C)=O)=C1C	1	1	-13	-12	60*	9
Cc1ccc(-n2c(=O)[nH]c3c(C(N)=O)nc(CC(C)C)nc32)cc1	1	21	0	-1	93*	10
COc1cccc(C(=O)NC2=NCCS2)c1	2	5	-31	2	75*	7
CNC(=O)/C(C#N)=c1\s/c(=C/C(=O)OC)c(=O)n1-c1ccccc1	-1	6	/	-4	21	8
O=[N+]([O-])c1ccc(C2=Nn3c(nnc3-c3ccc(Cl)cc3)SC2)o1	/	-31	/	/	/	73*
CC(=O)Nc1sc2c(c1C(c1ccccn1)N1CCCC1)CCCC2 (stereo unspecified)	0	20	-5	6	/	3
CCOC(=O)c1cnn(-c2ccccc2)c1-n1cccc1C(=O)C(=O)N(CC)CC	-3	-12	-12	8	5	8
CCCCCC(=O)N/N=C(\C)c1ccc(Cl)cc1	0	-9	/	-15	100*	8
Cc1cc(C)c2cc3c(N)c(C(=O)N4CCc5ccccc54)sc3nc2c1	/	17	/	/	/	8
COC(=O)CN1C(=O)C(O)=C(C(C)=O)C1c1ccc(OC)cc1 (stereo unspecified)	/	8	/	/	/	7
COc1ccc(C(C#N)Nc2ccccc2OC)cc1 (stereo unspecified)	0	6	/	-8	-67	0
